Activity calls are given as the source filed them. Rule for the calls: active = hit-call score of the fitted dose curve at least 0.9, where 1 is the maximum; inactive = score below 0.9.

Read-out in the assay: CFLAR gene, CFLAR (gene 8837)
Briefly: LTEA_HepaRG_CFLAR: Life Technologies and Expression Analysis (LTEA) Assay for CFLAR gene using HepaRG (AID 2283455). The settings on record: mRNA level, 48 h; actives raise or lower the signal. As for the experimental part:
LTEA_HepaRG is a cell based, multiplexed-readout assay that uses HepaRG, a human liver cell line, with measurements taken at 48 hours after chemical dosing on a 96-well plate.LTEA_HepaRG_CFLAR is one of 102 assay component(s) measured in the LTEA HepaRG cell culture assay. It is a marker of Cell proliferation, survival, death.Data from the assay component LTEA_HepaRG_CFLAR was analyzed into 1 endpoint. This assay endpoint, LTEA_HepaRG_CFLAR, was analyzed with bidirectional fitting relative to DMSO as the negative control and baseline of activity. Using a type of inducible reporter, measures of mRNA induction for gain or loss-of-signal activity can be used to understand regulation of transcription factor activity. To generalize the intended target to other relatable targets, this assay endpoint is annotated to the cell cycle intended target family, where the subfamily is Cell proliferation, survival, death.
A total of 1060 chemcials from the ToxCast library were tested in eight-point concentration-response experiments. Cell culture and cytotoxicity assays were conducted at Thermo Fisher Scientific's Custom Services facility (Madison, WI). A single lot of human HepaRG cells (Thermo Fisher Scientific, Frederick, MD) was used for the cell culture experiments. 96-well format collagen type I coated plates of human HepaRG cells were prepared using established methods. Briefly, cryopreserved HepaRG cells were thawed, plated at a density of approximately 100,000 cells/well in HepaRG Thaw, Plate, and General Purpose media (HPRG770, Thermo Fisher Scientific), and incubated for 48 hours. 0.5% DMSO was selected as vehicle control to balance the requisite need of DMSO in HepaRG cultures to maintain differentiation (for example, baseline metabolism, proportions of hepatocytes vs. cholangiocytes), while enabling further hepatic receptor pathway activation (for example, PXR and CAR) in response to chemical exposure. 48 hours after plating, the culture medium was replaced with HepaRG Serum-Free Incudtion Media. Cells were exposed to each test chemical in duplicate and maintained in CO2 incubators for another 48 hours. Chemical plates were thawed to room temperature and 200x concentrations of treatment groups were prepared. 8-point conentration-reponse curves were made with the highest exposure at 100 uM, followed by half-log dilutions, all in 0.5% DMSO. Each test plate contained variouse controls, induction positive controls (1mM phenobarbital), cytotoxicity positive controls ([…] aflatoxin B1), vehicle controls (0.5% DMSO), and total lysis controls (0.5% DMSO). Cell morphology images were taken using an Essen IncuCyte FLR automated microscope, with six 96-well plates imaged in about 24 minutes. Images were captured and exported and JPEG files. Spent culture media was transfered to black-well plates for the LDH assay, and remaining media was sorted at -80 C for later use. Cells were treated with RLT buffer and frozen until shipped for gene expression analysis. Total RNA was isolated from the cell suspension in 75 uL of Buffer RLT (Qiagen, Germantown, MD 20874) by Quintiles/Expression Analysis (Durham, NC) using a custom isolation procedure. Total RNA from each plate well was transferred to a preamplification plate. Fluidigm's 96.96 Dynamic ArrayTM (Fluidigm, Amsterdam, the Netherlands) technology was used for gene expression analyses by quantitative reverse transcription polymerase chain reaction (qRT-PCR, performed by Quintiles/Expression Analysis, Durham, NC)89. Standard TaqManTM Assays (Applied Biosystems/ThermoFisher Scientific, Foster City, CA) were used to assess the expression of 93 genes selected based on their selectivity and sensitivity to important hepatic receptors known to be modulated by environmental chemicals; importance in human hepatocyte functionality; and hepatotoxicity. […]
For the compound `CCCCOC(=O)CCCCCCCCC(=O)OCCCC`, the compound was called inactive.

For `CCCCCCCCCCCCCCCC`, the compound was classed as inactive. On to `CCCCCCCCCCCC(=O)OC`, for which the call was inactive.

Turning to `Cc1cccc(Nc2cc(Cl)nc(SCC(=O)O)n2)c1C`, the outcome was inactive. With `Clc1cc(Cl)c(Cl)cc1Cl`, the compound was classed as inactive. Regarding `CC(=O)OC/C=C(\C)CCC=C(C)C`, the call was inactive. Still for that read-out and setting: under `CCCCN(CCCC)CCCC` stands “inactive”; under `CNC(=O)[C@H]1O[C@@H](n2cnc3c(NCc4cc(Cl)ccc4OCc4cc(C)no4)ncnc32)[C@H](O)[C@@H]1N`, “inactive”; under `NCCO`, “inactive”. As to `Cc1nc(C)nc(N2C[C@@H](C)N(c3ccnc([C@@H](C)O)n3)[C@@H](C)C2)n1`, the result was inactive. On to `NC(=O)Cn1c(=O)cc(CCN2CCN(c3nccc4sccc34)CC2)c2ccc(F)cc21`, for which the compound was classed as inactive. Consider `CNCc1cc(F)ccc1Oc1ccc(Cl)c(Cl)c1`, for which the AC50 was 12.1 µM (active). `CC(=O)Oc1ccccc1C(=O)O`: the result was inactive. As to `CC1(C)CC(N=C=O)CC(C)(CN=C=O)C1` (stereo not given), the compound was classed as inactive. For the compound `O=C(O)CCCCC(=O)O`, the compound was called inactive. The same measure, in the same setting: the same measure for `CCOC(=O)C(C)(C)Oc1ccc(Cl)cc1`: “inactive”; for `c1cc(-c2ccncc2)ccn1`: “inactive”. Regarding `CN[C@H]1CC[C@@H](c2ccc(Cl)c(Cl)c2)c2ccc(S(N)(=O)=O)cc21`, the call was inactive.

In the case of `O=[N+]([O-])C(CO)(CO)CO`, the compound was classed as inactive.

For `C1CCC(SSC2CCCCC2)CC1`, the compound was called inactive.

For the compound `NCC1(Cc2noc(=O)[nH]2)CCCCC1`, the compound was classed as inactive. In the case of `Cc1cc(NC(=O)C(=O)O)cc(C)c1Oc1ccc(O)c2c1CCC2`, the compound was called inactive.

As to `COc1cc(S(=O)(=O)O)c(C)cc1N=Nc1c(O)ccc2cc(S(=O)(=O)O)ccc12`, the result was inactive. `CCCCCCCCCCO`: the result was inactive.

Take `O=C(O)Cc1ccccc1Nc1c(Cl)cccc1Cl`: the compound was classed as inactive. Regarding `Cc1ccc(N(C)C)cc1`, the result was inactive.

For the compound `NS(=O)(=O)c1cc2c(cc1Cl)NCNS2(=O)=O`, the outcome was inactive. Take `Nc1nc(N)c2nc(CNc3ccc(C(=O)N[C@@H](CCC(=O)O)C(=O)O)cc3)cnc2n1`: the compound was called inactive. On to `CCc1c(C(=O)NN2CCCCC2)nn(-c2ccc(Cl)cc2Cl)c1-c1ccc(Br)cc1`, for which the compound was called inactive.

In the case of `Cc1ccccc1Cl`, the result was inactive. Regarding `COc1ccc2c(c1)c(CC(=O)O)c(C)n2C(=O)c1ccc(Cl)cc1`, the compound was classed as inactive.

With `FC(F)(F)C(F)(F)C(F)(F)C(F)(F)C(F)(F)C(F)(F)CCI`, the outcome was inactive. As for `CCCc1cc(=O)[nH]c(=S)[nH]1`, the outcome was inactive. Consider `Oc1ccc2ccccc2c1N=Nc1ccccc1`, for which the AC50 is 11.3 µM (active).

Regarding `COc1cc(-c2nc(NC(=O)c3cc4cc(C)cc(C)c4n3CC(=O)O)sc2CCC2CCCCC2)c(OC)cc1Cl`, the AC50 was 19.8 µM (active).

Consider `COc1ccc(S(=O)(=O)N2C(=O)[C@@](c3ccccc3OC)(N3C[C@H](O)C[C@H]3C(=O)N(C)C)c3cc(Cl)ccc32)c(OC)c1`, for which the compound was called inactive.

`OC[C@@H](O)[C@@H](O)[C@H](O)[C@H](O)CO`: the compound was classed as inactive. For `COCCOCCOC`, the AC50 was 0.253 µM (active). On to `C[Si]1(C)O[Si](C)(C)O[Si](C)(C)O[Si](C)(C)O1`, for which the call was inactive. `Nc1ccccc1N`: the AC50 is 61.4 µM (active).

Source of the values: PubChem BioAssay (EPA / NIEHS).
